# Experiments:
# Test in all cases: DAPPL (digital affinity profiling via proximity ligation, sequencing); 10 mM Tris-HCl pH 7.5, 50 mM NaCl, 1 mM DTT, 4% glycerol, room temperature, 30 min; GST-TFs on glutathione beads, 16-mer random dsDNA library, 0.1% formaldehyde crosslink after washing; high values mean tight binding
# Conditions in all cases: protein: recombinant; tags: N-terminal GST; dsDNA, one strand shown
# ELK1 = molecular target: T1, ELK1 (Homo sapiens, UniProt P19419 1-428)
# T1 sequence: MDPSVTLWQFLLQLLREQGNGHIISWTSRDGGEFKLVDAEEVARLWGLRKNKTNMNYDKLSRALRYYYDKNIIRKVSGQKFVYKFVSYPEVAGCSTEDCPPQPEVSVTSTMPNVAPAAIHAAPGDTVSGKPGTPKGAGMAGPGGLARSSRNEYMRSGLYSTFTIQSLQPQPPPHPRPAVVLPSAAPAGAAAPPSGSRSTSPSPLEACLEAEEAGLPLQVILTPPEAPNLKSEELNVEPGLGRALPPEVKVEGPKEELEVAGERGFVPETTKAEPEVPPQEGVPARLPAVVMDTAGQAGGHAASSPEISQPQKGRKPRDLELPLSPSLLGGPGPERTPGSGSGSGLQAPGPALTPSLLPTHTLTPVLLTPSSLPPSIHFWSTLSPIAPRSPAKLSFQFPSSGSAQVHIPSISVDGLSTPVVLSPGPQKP
# Summary of the method: (§1)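 Binding signal is defined as a hexamer's read frequency for one factor over its frequency for the tag-only sample. To obtain reads, GST-fused human transcription factors were expressed in yeast, captured on glutathione beads, barcoded with DNA and pooled with that sample. Pools met 200 nmole of a 16-mer random double-stranded DNA library in Tris/NaCl/DTT/glycerol buffer for 30 min at room temperature before washing, 0.1% formaldehyde crosslinking, proximity ligation (BsaI/T4 ligase, 1 h, 37 °C), PCR and Illumina NextSeq500 sequencing.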
# GABPA = molecular target: T2, GABPA (Homo sapiens, UniProt Q06546 1-454)
# T2 sequence: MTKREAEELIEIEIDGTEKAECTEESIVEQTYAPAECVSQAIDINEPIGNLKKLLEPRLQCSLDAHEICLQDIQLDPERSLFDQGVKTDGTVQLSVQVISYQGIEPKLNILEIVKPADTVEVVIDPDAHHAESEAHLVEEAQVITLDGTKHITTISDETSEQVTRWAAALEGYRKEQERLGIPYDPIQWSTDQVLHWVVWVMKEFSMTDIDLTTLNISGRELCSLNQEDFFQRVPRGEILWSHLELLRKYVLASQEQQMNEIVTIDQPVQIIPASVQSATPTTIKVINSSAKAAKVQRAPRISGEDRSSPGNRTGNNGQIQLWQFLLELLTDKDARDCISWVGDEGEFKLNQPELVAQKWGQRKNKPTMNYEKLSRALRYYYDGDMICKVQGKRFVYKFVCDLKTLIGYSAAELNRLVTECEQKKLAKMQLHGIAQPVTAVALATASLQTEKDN
# Summary of the method: as §1
# ELF1 = ELF1 (Homo sapiens, UniProt P32519 1-619)
# ELF1, sequence (P32519 whole entry): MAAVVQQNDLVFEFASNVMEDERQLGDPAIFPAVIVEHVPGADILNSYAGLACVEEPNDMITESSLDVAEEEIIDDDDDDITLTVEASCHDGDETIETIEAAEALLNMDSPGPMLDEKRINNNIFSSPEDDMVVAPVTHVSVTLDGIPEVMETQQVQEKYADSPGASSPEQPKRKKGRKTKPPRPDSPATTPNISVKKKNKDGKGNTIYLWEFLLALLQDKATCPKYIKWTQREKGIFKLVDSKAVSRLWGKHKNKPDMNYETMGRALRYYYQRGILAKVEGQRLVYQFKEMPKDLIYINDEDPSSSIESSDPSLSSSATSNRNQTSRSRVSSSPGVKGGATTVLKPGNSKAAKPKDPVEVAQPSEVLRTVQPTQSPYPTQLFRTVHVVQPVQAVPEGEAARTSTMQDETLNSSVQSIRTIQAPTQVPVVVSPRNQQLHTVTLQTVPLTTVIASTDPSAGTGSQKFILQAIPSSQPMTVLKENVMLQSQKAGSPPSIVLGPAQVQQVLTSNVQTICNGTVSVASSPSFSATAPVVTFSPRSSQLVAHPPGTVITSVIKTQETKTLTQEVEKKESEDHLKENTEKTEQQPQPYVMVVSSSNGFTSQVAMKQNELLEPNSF
# Summary of the method: as §1
# SPIB = SPIB (Homo sapiens, UniProt Q01892 1-262)
# SPIB, sequence (Q01892 whole entry): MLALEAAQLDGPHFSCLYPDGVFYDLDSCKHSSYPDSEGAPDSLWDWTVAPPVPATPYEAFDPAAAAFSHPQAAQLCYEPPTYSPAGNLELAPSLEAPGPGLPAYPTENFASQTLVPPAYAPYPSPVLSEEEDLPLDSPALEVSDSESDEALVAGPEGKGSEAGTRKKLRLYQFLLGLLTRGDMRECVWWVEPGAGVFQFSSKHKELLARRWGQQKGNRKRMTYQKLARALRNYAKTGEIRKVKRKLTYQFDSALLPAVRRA
# Summary of the method: as §1
# ELK3 = molecular target: T3, ELK3 (Homo sapiens, UniProt P41970 1-407)
# T3 sequence: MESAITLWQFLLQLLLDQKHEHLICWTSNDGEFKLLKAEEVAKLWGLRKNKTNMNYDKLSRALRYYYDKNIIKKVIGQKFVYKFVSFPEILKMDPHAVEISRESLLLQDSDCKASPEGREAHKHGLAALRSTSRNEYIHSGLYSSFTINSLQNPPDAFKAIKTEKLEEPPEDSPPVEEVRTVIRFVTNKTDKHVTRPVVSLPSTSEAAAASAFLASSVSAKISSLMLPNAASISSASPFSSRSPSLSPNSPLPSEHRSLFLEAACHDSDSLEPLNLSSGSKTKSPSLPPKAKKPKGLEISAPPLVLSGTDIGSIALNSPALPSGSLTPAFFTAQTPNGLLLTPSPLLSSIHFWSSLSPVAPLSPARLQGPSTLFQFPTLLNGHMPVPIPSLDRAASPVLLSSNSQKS
# Summary of the method: as §1
# ELK4 = molecular target: T4, ELK4 (Homo sapiens, UniProt P28324-2 1-405)
# T4 sequence: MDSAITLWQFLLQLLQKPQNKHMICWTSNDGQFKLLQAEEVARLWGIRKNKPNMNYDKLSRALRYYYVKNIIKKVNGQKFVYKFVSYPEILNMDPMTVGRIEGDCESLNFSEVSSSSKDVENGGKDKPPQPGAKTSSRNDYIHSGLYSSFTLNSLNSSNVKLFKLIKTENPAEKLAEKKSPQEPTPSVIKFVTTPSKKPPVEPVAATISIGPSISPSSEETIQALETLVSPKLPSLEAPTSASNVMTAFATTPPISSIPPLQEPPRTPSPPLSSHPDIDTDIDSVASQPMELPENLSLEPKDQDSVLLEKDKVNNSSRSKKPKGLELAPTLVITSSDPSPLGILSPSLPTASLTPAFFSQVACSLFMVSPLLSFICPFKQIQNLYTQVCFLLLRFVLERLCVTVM
# Summary of the method: as §1
# ELF3 = molecular target: T5, ELF3 (Homo sapiens, UniProt P78545 1-371)
# T5 sequence: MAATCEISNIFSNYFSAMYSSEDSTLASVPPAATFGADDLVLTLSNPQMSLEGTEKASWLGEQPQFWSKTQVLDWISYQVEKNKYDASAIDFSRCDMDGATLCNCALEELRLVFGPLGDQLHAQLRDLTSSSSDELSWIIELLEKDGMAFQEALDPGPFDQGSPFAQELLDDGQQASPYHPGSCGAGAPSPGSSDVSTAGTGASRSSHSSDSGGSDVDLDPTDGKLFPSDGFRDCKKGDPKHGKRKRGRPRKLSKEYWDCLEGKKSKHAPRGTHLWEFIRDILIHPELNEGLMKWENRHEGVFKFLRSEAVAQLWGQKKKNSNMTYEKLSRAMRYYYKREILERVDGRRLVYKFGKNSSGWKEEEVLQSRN
# Summary of the method: as §1
# ETV1 = ETV1 (Homo sapiens, UniProt P50549 1-477)
# ETV1, sequence (P50549 whole entry): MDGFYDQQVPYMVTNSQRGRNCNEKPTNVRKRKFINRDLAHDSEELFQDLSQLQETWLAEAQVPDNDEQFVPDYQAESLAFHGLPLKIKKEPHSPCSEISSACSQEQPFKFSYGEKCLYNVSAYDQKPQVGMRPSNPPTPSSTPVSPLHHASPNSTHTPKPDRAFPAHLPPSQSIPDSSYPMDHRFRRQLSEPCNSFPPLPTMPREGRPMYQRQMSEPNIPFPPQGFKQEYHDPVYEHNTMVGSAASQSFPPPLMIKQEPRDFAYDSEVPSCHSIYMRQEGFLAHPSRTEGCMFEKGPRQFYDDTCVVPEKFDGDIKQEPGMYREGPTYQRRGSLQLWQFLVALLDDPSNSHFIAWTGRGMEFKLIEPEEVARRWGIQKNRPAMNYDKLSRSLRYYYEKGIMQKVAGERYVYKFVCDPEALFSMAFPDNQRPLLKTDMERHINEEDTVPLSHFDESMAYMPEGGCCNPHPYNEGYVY
# Summary of the method: as §1
# ETV3L = molecular target: T6, ETV3L (Homo sapiens, UniProt Q6ZN32 1-361)
# T6 sequence: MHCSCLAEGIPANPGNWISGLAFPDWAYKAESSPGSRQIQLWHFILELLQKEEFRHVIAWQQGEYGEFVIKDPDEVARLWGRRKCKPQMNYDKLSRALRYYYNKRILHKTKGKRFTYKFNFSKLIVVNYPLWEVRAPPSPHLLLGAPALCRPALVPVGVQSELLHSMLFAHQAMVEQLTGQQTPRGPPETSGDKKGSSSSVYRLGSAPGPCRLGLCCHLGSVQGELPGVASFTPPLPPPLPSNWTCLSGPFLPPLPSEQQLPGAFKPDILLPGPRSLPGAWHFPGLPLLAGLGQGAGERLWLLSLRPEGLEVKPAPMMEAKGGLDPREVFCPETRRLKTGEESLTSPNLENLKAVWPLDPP
# Summary of the method: as §1
# SPDEF = molecular target: T7, SPDEF (Homo sapiens, UniProt O95238 1-335)
# T7 sequence: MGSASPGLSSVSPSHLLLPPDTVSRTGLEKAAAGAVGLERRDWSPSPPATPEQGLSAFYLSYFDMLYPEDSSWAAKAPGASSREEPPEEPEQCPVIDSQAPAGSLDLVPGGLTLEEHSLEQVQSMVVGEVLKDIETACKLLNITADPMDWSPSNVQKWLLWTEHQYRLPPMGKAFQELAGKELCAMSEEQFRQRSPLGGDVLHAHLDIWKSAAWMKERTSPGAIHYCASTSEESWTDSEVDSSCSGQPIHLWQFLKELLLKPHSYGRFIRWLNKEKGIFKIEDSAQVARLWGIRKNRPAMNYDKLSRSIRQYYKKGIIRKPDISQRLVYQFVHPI
# Summary of the method: as §1
# ETV7 = molecular target: T8, ETV7 (Homo sapiens, UniProt Q9Y603 1-341)
# T8 sequence: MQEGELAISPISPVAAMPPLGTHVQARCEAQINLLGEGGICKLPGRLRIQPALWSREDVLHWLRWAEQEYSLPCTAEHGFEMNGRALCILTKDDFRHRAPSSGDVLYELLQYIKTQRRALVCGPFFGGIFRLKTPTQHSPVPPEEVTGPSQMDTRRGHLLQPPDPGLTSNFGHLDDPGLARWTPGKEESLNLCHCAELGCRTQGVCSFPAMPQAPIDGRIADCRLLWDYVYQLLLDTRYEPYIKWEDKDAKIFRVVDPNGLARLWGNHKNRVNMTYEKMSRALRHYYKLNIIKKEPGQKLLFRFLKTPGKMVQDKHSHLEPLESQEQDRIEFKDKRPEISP
# Summary of the method: as §1
# ETV3 = molecular target: T9, ETV3 (Homo sapiens, UniProt P41162-2 1-143)
# T9 sequence: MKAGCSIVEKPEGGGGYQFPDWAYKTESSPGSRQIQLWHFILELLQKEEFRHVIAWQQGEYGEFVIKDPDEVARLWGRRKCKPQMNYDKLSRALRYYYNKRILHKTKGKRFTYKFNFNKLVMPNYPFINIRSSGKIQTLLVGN
# Summary of the method: as §1
# EHF = molecular target: T10, EHF (Homo sapiens, UniProt Q9NZC4 1-300)
# T10 sequence: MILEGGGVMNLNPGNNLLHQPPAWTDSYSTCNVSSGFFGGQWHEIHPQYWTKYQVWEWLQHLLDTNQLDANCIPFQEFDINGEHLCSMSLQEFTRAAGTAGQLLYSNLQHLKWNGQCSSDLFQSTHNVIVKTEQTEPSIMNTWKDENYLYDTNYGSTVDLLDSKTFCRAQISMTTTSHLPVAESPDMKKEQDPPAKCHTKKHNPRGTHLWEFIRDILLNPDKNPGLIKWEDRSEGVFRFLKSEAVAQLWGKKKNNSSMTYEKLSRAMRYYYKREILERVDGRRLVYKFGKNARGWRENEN
# Summary of the method: as §1
# SPIC = molecular target: T11, SPIC (Homo sapiens, UniProt Q8N5J4 1-248)
# T11 sequence: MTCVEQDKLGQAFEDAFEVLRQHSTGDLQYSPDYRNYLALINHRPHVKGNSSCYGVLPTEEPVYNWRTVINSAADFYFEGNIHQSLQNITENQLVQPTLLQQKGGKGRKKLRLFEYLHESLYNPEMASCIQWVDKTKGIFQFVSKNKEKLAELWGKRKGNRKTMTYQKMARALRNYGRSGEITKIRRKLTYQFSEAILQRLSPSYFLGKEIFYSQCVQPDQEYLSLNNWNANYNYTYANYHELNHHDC
# Summary of the method: as §1
# ELF4 = ELF4 (Homo sapiens, UniProt Q99607 1-663)
# ELF4, sequence (Q99607 whole entry): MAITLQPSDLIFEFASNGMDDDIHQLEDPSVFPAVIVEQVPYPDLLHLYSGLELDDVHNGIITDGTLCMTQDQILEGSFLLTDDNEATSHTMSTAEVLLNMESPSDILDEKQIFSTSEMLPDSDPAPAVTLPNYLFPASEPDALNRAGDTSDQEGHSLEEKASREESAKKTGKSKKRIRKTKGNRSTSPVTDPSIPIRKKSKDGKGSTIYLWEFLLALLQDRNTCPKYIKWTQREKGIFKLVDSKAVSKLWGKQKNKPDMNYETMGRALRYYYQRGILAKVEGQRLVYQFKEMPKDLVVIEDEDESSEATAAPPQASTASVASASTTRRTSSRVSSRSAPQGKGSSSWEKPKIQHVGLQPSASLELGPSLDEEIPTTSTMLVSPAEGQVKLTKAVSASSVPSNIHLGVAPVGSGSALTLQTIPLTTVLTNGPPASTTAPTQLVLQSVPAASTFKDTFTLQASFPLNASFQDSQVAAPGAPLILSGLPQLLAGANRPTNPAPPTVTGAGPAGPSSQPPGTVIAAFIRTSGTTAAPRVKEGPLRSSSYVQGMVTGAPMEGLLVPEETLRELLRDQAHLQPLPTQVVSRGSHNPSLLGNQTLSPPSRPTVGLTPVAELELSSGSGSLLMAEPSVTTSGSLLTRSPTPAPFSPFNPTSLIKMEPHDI
# Summary of the method: as §1
# ERF = molecular target: T12, ERF (Homo sapiens, UniProt P50548 1-548)
# T12 sequence: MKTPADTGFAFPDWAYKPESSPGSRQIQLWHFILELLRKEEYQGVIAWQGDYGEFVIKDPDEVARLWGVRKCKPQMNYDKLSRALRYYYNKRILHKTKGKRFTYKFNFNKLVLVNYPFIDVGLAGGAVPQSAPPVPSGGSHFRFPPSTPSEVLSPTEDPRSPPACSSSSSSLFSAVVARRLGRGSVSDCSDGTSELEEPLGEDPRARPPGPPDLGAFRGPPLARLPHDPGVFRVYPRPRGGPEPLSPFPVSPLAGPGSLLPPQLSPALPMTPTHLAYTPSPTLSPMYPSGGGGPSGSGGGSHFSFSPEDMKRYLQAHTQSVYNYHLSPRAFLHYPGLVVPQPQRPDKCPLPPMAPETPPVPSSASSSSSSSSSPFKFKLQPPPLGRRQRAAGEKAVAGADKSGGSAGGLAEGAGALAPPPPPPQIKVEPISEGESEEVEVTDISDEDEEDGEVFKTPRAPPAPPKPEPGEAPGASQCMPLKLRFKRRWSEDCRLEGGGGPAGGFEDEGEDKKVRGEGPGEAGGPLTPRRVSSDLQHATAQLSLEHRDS
# Summary of the method: as §1
# ETS2 = molecular target: T13, ETS2 (Homo sapiens, UniProt P15036 1-469)
# T13 sequence: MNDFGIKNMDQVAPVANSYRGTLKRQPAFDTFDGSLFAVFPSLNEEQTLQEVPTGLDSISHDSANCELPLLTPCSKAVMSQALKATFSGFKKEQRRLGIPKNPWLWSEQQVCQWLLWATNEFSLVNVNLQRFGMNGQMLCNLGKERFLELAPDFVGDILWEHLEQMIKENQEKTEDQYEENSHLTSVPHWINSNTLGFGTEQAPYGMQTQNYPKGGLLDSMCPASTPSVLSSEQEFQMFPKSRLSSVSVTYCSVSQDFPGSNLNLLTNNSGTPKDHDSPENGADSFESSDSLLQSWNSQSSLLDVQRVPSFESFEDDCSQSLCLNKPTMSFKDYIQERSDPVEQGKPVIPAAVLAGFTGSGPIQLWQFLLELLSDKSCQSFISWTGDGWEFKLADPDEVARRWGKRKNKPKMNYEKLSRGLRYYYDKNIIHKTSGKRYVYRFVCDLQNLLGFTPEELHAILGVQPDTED
# Summary of the method: as §1
# ETV6 = ETV6 (Homo sapiens, UniProt P41212 1-452)
# ETV6, sequence (P41212 whole entry): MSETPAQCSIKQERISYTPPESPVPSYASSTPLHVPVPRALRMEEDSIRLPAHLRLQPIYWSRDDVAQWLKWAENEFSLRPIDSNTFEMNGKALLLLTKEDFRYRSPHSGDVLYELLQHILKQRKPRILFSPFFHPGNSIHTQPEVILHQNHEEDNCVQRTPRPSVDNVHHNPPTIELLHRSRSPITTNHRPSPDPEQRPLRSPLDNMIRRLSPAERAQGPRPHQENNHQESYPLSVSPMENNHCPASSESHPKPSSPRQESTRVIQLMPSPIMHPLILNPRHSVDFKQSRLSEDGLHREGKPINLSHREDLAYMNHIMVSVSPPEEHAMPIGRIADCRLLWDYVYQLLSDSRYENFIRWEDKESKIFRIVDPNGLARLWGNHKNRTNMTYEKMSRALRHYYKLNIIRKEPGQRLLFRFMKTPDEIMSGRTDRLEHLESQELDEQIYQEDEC
# Summary of the method: as §1
Sequence,binding signal (ELK1),binding signal (GABPA),binding signal (ELF1),binding signal (SPIB),binding signal (ELK3),binding signal (ELK4),binding signal (ELF3),binding signal (ETV1),binding signal (ETV3L),binding signal (SPDEF),binding signal (ETV7),binding signal (ETV3),binding signal (EHF),binding signal (SPIC),binding signal (ELF4),binding signal (ERF),binding signal (ETS2),binding signal (ETV6)
GGTTCT,"1.02 fold enrichment (6-mer frequency, TF over GST control)","1.02 fold enrichment (6-mer frequency, TF over GST control)","1.03 fold enrichment (6-mer frequency, TF over GST control)","1.05 fold enrichment (6-mer frequency, TF over GST control)","1.11 fold enrichment (6-mer frequency, TF over GST control)","1.03 fold enrichment (6-mer frequency, TF over GST control)","1.08 fold enrichment (6-mer frequency, TF over GST control)","1.01 fold enrichment (6-mer frequency, TF over GST control)","1.01 fold enrichment (6-mer frequency, TF over GST control)","1.01 fold enrichment (6-mer frequency, TF over GST control)","1.01 fold enrichment (6-mer frequency, TF over GST control)","1 fold enrichment (6-mer frequency, TF over GST control)",,,,,,
GCTGCA,"1.07 fold enrichment (6-mer frequency, TF over GST control)","1.05 fold enrichment (6-mer frequency, TF over GST control)","1.05 fold enrichment (6-mer frequency, TF over GST control)","1.07 fold enrichment (6-mer frequency, TF over GST control)",,"1.08 fold enrichment (6-mer frequency, TF over GST control)",,,"1.11 fold enrichment (6-mer frequency, TF over GST control)",,,,"1.08 fold enrichment (6-mer frequency, TF over GST control)","1.09 fold enrichment (6-mer frequency, TF over GST control)","1.05 fold enrichment (6-mer frequency, TF over GST control)","1.2 fold enrichment (6-mer frequency, TF over GST control)","1.07 fold enrichment (6-mer frequency, TF over GST control)","1 fold enrichment (6-mer frequency, TF over GST control)"

# Source: PMC7862700, “An all-to-all approach to the identification of sequence-specific readers for epigenetic DNA modifications on cytosine”
